Only some compounds are listed: those with a hit (about 3.5% of all), similar ones and a draw of the others.
mHTT-CaM PPI inh: inhibitors of human mutant huntingtin-calmodulin interaction; AlphaScreen His-mHTT/GST-CaM binding, luminescence; inhibition, % at 15 µM; 3.6% of 190,000 active;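 note: 0% = both proteins with DMSO and 100% = one protein alone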
Pf apPOL block: Pf-apPOL DNA polymerase inhibition | Recombinant Pf-apPOL, molecular beacon fluorescence, 1.5 h | 0.25% of 210,000 active | AID 1794808 | inhibition, % at 10 µM
Numbers without * were called inactive; x = no result shown. Cut-off read from the data, not from the text of the source: active = inhibition above about 50%; inactive = the rest.

SMILES | mHTT-CaM PPI inh | Pf apPOL block
CN1CCN(C(=O)c2ccc(N3CCNC(c4ccccc4)C3)nc2)CC1 (stereo not drawn) | -4 | -3
CC(=O)Nc1ccc(-c2noc(C3CCN(C(=O)c4cc5ccccc5[nH]4)CC3)n2)cc1 | 98* | 3
CC1CCN(Cc2csc(N3CCN(C(=O)Cc4cccs4)CC3)n2)CC1 | 23 | -3
N#CC1=C(N)Oc2n[nH]c(-c3ccc(Cl)c(Cl)c3)c2C1c1cccc(O)c1 (stereo not drawn) | 100* | 0
CCCN1C(=O)c2ccccc2NC1c1ccc(F)cc1 (stereo not drawn) | -12 | -3
CC(=O)N1CCN(CC(=O)N2N=C(c3ccccc3)CC2c2ccccc2)CC1 (stereo not drawn) | 4 | -1
Cc1ccc(Nc2nccc(C3CCCN(C(=O)c4ccco4)C3)n2)cc1 (stereo not drawn) | 87* | -5
Cc1ccc(N2CC(NC(=O)NCCCn3ccnc3)CC2=O)cc1 (stereo not drawn) | 98* | -3
COc1ccc(-c2cc(-c3cccnc3)c3c(N)c(C(=O)c4ccc(Cl)cc4)oc3n2)cc1 | x | 2
COc1ccccc1C(=O)Nc1ccccn1 | -8 | 1
O=C(NCc1ccccc1)c1cc2cn(C3CC3)cc2s1 | 42 | 18
Cn1c(=O)c2c(-c3ccccc3)n(-c3ccc(F)cc3)cc2n(C)c1=O | 41 | 75*
COc1cccc(NS(=O)(=O)c2ccc3nc(-c4ccccc4)[nH]c3c2)c1 | 7 | 7
COc1ccc(-c2nc(NC(=O)c3cccc([N+](=O)[O-])c3)sc2C)cc1OC | 32 | -8
CC(C)Cn1cc2c3c(cccc31)CN(C(=O)Cc1cccs1)CC2 | 64* | -7
CCN1C(=O)c2cccc3c(NC(=O)CSc4ccc(OC)cc4)ccc1c23 | 8 | -13
COc1ccc(C(NC(C)=O)c2ccc3cccnc3c2O)cc1 (stereo not drawn) | 100* | 4
Cc1ccc2nc(N3CCOCC3)c(/C=C3\N=C(c4ccccc4)OC3=O)cc2c1 | 1 | -2
CC(C)NC(=O)N1CCCC(c2cccc(C(=O)NCc3ccc(C(F)(F)F)cc3)c2)C1 (stereo not drawn) | 6 | -1
Cn1c(=O)c2c(nc(SCC(N)=O)n2C)n(C)c1=O | -3 | -1
O=C(NCCCn1ccnc1)C(=O)NCc1ccc(F)cc1 | 70* | -6
COc1ccc(Br)cc1/C=C1\N=C(c2ccc(Cl)c([N+](=O)[O-])c2)OC1=O | -6 | 4
Cc1ccc(-c2cc(O)cc3sc(=O)oc23)cc1C | 79* | 8
O=C(O)c1ccc2c(c1)C1C=CCC1C(c1cccc([N+](=O)[O-])c1)N2 (stereo not drawn) | 85* | -2
CN(C)c1cc(OC2CCN(S(=O)(=O)c3cccs3)C2)ncn1 (stereo not drawn) | 4 | 1
SMILES | mHTT-CaM PPI inh | Pf apPOL block
CCc1nnc(NC(=O)c2cc(OC)c(OC)c(OC)c2)s1 | 1 | 1
CCCc1nn(-c2ccc(Cl)c(Cl)c2)c(C(C)C)c1C(=O)N1CCOCC1 | 62* | 0
COc1ccccc1CNC(=O)CN(c1cc(Cl)ccc1Cl)S(C)(=O)=O | 0 | -6
Cc1ccccc1N1CCN(C(=O)CN2CCc3ccccc3C2C(=O)N2CCCC2)CC1 (stereo not drawn) | 25 | -4
COc1ccc(C2CC(=O)Oc3c(C(CCN4CCCC(C)C4)c4cc(OC)c(OC)c(OC)c4)c(OC)cc(OC)c32)cc1 (stereo not drawn) | 61* | -6
OC(CCN1CCCCC1)c1ccc(-c2ccccc2)cc1 (stereo not drawn) | x | -4
CCn1c2ccccc2c2cc(C3C(C#N)=C(N)Oc4n[nH]c(COC)c43)ccc21 (stereo not drawn) | 65* | -8
COc1ccc([C@H]2CN(c3ccc(OC)cc3)C(=O)[C@@H]2CC(=O)Nc2ccc(Br)cc2)cc1 | 55* | -4
O=C(NCC1CCN(C2CCCC2)CC1)C(=O)NC1CCCC1 | -1 | 24
CCOc1ccccc1NC(=O)c1cc(S(=O)(=O)NCCc2ccc(Cl)cc2)ccc1F | 56* | 31
COc1ccc(-c2ncc3c(n2)CCN(C(=O)c2cc(C)ccc2C)C3)cc1 | 34 | -4
O=C(O)CC(C(=O)O)c1c[nH]c2ccccc12 (stereo not drawn) | 2 | -11
COc1ccc([N+](=O)[O-])cc1NC(=O)C1CCCCC1 | -2 | -2
COc1ccc(C=C2SC(=S)N(C(C(=O)O)C(C)C)C2=O)cc1 (stereo not drawn) | 3 | -55
COc1ccc(/C=C2/N=C(c3cccc(Cl)c3)OC2=O)cc1OC | 17 | -1
C(=Cc1ccco1)C1=NN(Cc2ccccc2)CC1 | x | 12
CC(=O)N1CCc2sc(S(=O)(=O)N3CCN(c4ccccc4Cl)CC3)cc2C1 | 81* | -5
N#CCc1nc(-c2ccccn2)n[nH]1 | x | -25
CCN1CCc2c(sc(NC(=O)c3ccnn3C)c2C(N)=O)C1 | -7 | 0
O=C(Nc1cc(Cl)cc(Cl)c1)c1ccc(F)c(S(=O)(=O)NCCc2ccccc2)c1 | 40 | 39
COc1ccc(C)cc1N(CC(N)=O)S(C)(=O)=O | -1 | -2
Cc1ccc(S(=O)(=O)N2CCC(=O)N(CCOCc3cccc(C(F)(F)F)c3)CC2)cc1 | 7 | -1
Cc1cc(C2(c3ccc(O)c(C)c3)C(=O)Nc3c(C)cc([N+](=O)[O-])cc32)ccc1O | 86* | -4
O=C(NCc1cc(F)ccc1F)C1CCN(c2cncnc2N2CCOCC2)CC1 | -4 | 6
COc1ccc(-c2ccc(/C=C/c3cc(C(F)(F)F)[nH]c(=O)n3)o2)cc1Cl | 99* | 7
SMILES | mHTT-CaM PPI inh | Pf apPOL block
CCc1ccc(NS(=O)(=O)c2cc3c(s2)CCN(C(=O)C2CCC2)C3)cc1 | 19 | -2
CNC(=O)Nc1ccc(C2(C(=O)N3CCN(c4cccc(Cl)c4)CC3)CCC2)cc1 | 67* | 1
O=[N+]([O-])c1cccc(C2N(c3ccccc3)CCN2c2ccccc2)c1 | x | -3
CC(C)(C)CC(C)(C)c1ccc(OCC(O)C[N+](C)(C)C)cc1 (stereo not drawn) | 28 | -1
O=C(NCc1ccccc1)N1CCC(n2c(-c3ccoc3)nc3cccnc32)C1 (stereo not drawn) | 8 | 1
CCn1ccc2sc(C)c(C(=O)NC3CCCC3)c2c1=O | 19 | -5
CCN(CCNC(=O)CN1N=C(c2ccc(Cl)cc2)CCC1=O)c1ccccc1 | 65* | -10
COc1ccc(CNC(=O)c2cc3ccccn3c2)cc1 | 7 | 0
Cc1cc(O)c(C(c2ccc(O)cc2)c2c(O)cc(C)oc2=O)c(=O)o1 | 3 | 3
COc1cccc(NC(=O)CN(C)S(=O)(=O)c2ccc3[nH]c4c(c3c2)CCCC4)c1 | 44 | -3
COc1cc(C=O)ccc1OCCCOc1ccccc1Br | -36 | -2
COc1cccc(N=Cc2ccc(O)c3c2OC(N)=C(C#N)C3c2ccccc2[N+](=O)[O-])c1 (stereo not drawn) | 95* | -4
Cc1ccsc1C1C2=C(CCCC2=O)Nc2ncnn21 (stereo not drawn) | -4 | -3
C#CCSc1nc2c(cc1C#N)CCCC2 | -29 | -10
C=C(C)COc1ccc2cc(-c3ccccc3)c(=O)oc2c1 | -37 | -1
Cn1c(=O)n(-c2ccc(S(N)(=O)=O)cc2)c(=O)n1C | 4 | -2
Cc1ccccc1C1CCCN1C(=O)Cc1cccs1 (stereo not drawn) | 15 | 1
